These results are taken from PubChem BioAssay (Tox21).

Inconclusive results are not listed. A number with no mark means an inactive call. The call rests on the fitted dose curve.
On the % scale 0 is the no-effect control and ±100 the full control effect.

The nature of the assay: p53 small molecule agonists, cell-based qHTS assay with rat liver microsomes (AID 1963578). The conditions noted are these: HCT-116 p53RE-bla, beta-lactamase ratio, 16 h; series mostly up to 66 µM; activation: at the top concentration. From the text:
U.S. Tox21 Program National Center for Advancing Translational Sciences [NCATS] Division of Preclinical Innovation [DPI] U.S. Environmental Protection Agency [EPA] National Institutes of Environmental Health Sciences [NIEHS] National Toxicology Program [NTP] U.S. Food and Drug Administration [FDA] Tox21 Assay Overview: p53, a tumor suppressor protein, is activated following cellular insult, including DNA damage and other cellular stresses. The activation of p53 regulates cell fate by inducing DNA repair, cell cycle arrest, apoptosis, or cellular senescence. The activation of p53, therefore, is a good indicator of DNA damage and other cellular stresses. […] The activation of the reporter gene under culture conditions can be detected by fluorescence intensity. This cell line was used to screen the Tox21 10K compound library in the condition of presence of rat liver microsomes and to identify agonists that activate the p53 signaling pathway after in vitro metabolic activation (Ooka et al., Archive of Toxicology 96:1975-1987, 2022).
Tox21 Assay Protocol Summary: The p53RE-bla cells were dispensed at 4,000cells/3ul/well in 1536-well black-clear bottom plates. After the assay plates were incubated at 37 C, 5% CO2 incubator for 5 hours, 23 nL of compounds dissolved in DMSO, positive controls or DMSO only was transferred to the assay plate. Following compound addition, 3 uL of rat liver microsomes (Molecular Toxicology, Boone, NC) at final concentration of 0.5 mg/mL and 1uL of Beta-Nicotinamide adenine dinucleotide 2-phosphate (NADPH) at final concentration of 0.5 mg/mL were transferred to the assay plate. The plates were incubated at 37 C for 16 hours. 1 uL of LiveBLAzer detection mixture was added to each well and the plates were incubated at room temperature in the dark for 2 h.
For orientation: qHTS replaces the single test concentration by a dilution series.
With `O=C(O)c1cc(Cl)cc(Cl)c1O`, the “activation” value is -2.14%.

As to `CN1CCN(C2=Nc3cc(F)ccc3Cc3ccccc32)CC1`, the “activation” value was -1.49% [at 30.3 µM]. Then `CCCCC(CC)CN` (stereo not given), with 1.16%. Regarding `CCCCCCCCC(C)=O`, the “activation” value was -0.514%.

For `CC(=O)CCc1ccc(O)cc1`, the “activation” value was -1.38%. The figure for `SC1CCCCC1` is -2.45%; for `CC[N+](C)(CC)CCOC(=O)C(O)(c1ccccc1)C1CCCCC1` (stereo not given) it is 1.74% [at 30.3 µM]; for `CC(CN1CC(=O)NC(=O)C1)N1CC(=O)NC(=O)C1` (stereo not given) it is 7.68%.

`O=S1(=O)c2cccc3cccc(c23)N1CCCN1CCN(c2ccc(F)cc2)CC1`: the “activation” value was -0.934% [at 30.3 µM]. As for `CC(=O)[C@H]1CC[C@H]2[C@@H]3C=CC4=CC(=O)CC[C@@]4(C)[C@@H]3CC[C@]12C`, the “activation” value is 1.05% [at 30.3 µM]. On to `CCN(CC)c1cccc(C)c1`, for which the “activation” value is 1%. The figure for `CC(CCc1ccccc1)NCC(O)c1ccc(O)c(C(N)=O)c1` (stereo not given) is 0.0393%.

For the molecule `N#Cc1ccc(C(=O)O)cc1`, the “activation” value is -0.0799%. The figure for `Cc1ccccc1CCO` is 2.01%. For `Oc1ccc(Nc2ccccc2)cc1`, the “activation” value is 17.1%. With `CCCCCCCCCC=O`, the “activation” value is -0.775%. Regarding `CO[Si](OC)(OC)OC`, the “activation” value was -0.539%.

For the molecule `CCN1CCCC1CNC(=O)c1cc(S(N)(=O)=O)ccc1OC` (stereo not given), the “activation” value was -2.94%.

As to `CCC1C(=O)OCC1Cc1cncn1C` (stereo not given), the “activation” value was -3.38% [at 30.3 µM]. `O=C(CCCCC(=O)Nc1c(I)cc(I)c(C(=O)O)c1I)Nc1c(I)cc(I)c(C(=O)O)c1I`: the “activation” value is -0.0407% [at 30.3 µM]. Then `CC(C)(O)C(=O)c1ccccc1`, with 0.291%. Then `Oc1ccccc1Cc1ccccc1O`, with -6.44%; and `[O]=[Bi]`, with 0.191% [at 5.99 µM]. Then `CC1=C(/C=C/C(C)=C\C=C\C(C)=C\C(=O)O)C(C)(C)CCC1`, with 2.23%; and `O=C1c2ccccc2C(=O)N1CCl`, with -1.87%. Turning to `C/C=C(\C)C#N`, the “activation” value is -1.94%.

Take `CCN(CC)CCNc1ccc(CNC=O)c2sc3ccc(OC)cc3c(=O)c12`: the “activation” value was 13.6%. The figure for `CC1=C2[C@H](/C=C(\C)C(=O)O)CC[C@@H](C)[C@H]2CC1` is -3.69%; for `OC(CCCN1CCCCC1)(c1ccccc1)c1ccccc1` it is 0.234% [at 30.3 µM]; for `Oc1c(I)cc(I)c2cccnc12` it is 0% [at 30.3 µM].

Take `COc1ncnc(NS(=O)(=O)c2ccc(N)cc2)c1OC`: the “activation” value is -0.452% [at 30.3 µM]. Then `COc1cc(C(=O)NS(=O)(=O)c2ccccc2C)ccc1Cc1cn(C)c2ccc(NC(=O)OC3CCCC3)cc12`, with -2.55% [at 30.3 µM]; and `CN1CCN(CCCN2c3ccccc3Sc3ccc(Cl)cc32)CC1`, with -1.23% [at 30.3 µM]; and `C[C@H]1C[C@H]2[C@@H]3CCC4=CC(=O)C=C[C@]4(C)[C@H]3C(=O)C[C@]2(C)[C@@]1(O)C(=O)CO`, with -1.98% [at 30.3 µM]. Consider `Cc1nc2ccccc2n1Cc1ccc(Cl)cc1`, for which the “activation” value is 8.19% [at 30.3 µM]. Then `C=C(C)CCCC(C)CCO` (stereo not given), with -1.31%; and `CC(=O)Nc1ccc(C)c(Cl)c1`, with -2.52%; and `CCOC(=O)CC(=O)c1cc(F)c(Cl)nc1Cl`, with -2.34%. The figure for `NCCS` is 0.688% [at 30.3 µM]; for `CC(COc1ccccc1)NC(C)C(O)c1ccc(O)cc1` (stereo not given) it is 1.97% [at 30.3 µM].
